Screens: PubChem BioAssay, several laboratories
Hits are enriched below; roughly 2.9% of the tested compounds scored in any of these assays.
GDH-TPI inh = inhibits GDH-TPI coupling enzymes, artifact for Mtb FBA screen; GDH-TPI coupled enzyme counterscreen, NADH absorbance; inhibition, % at 4.8 µM; 360,000 tested, 1.2% active; in the data active means inhibition above about 30%;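 further: 0% = DMSO wells and 100% = wells lacking the enzyme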
FBA Mtb inh = inhibitors of M. tuberculosis fructose-bisphosphate aldolase | purified M. tuberculosis FBA, fluorescence read-out | inhibition, % at 1 µM | 360,000 tested, 2.3% active | AID 588726; in the data active means inhibition above about 27%;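 further: 0% = vehicle and 100% = reference inhibitor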
Target sequence (P9WQA3 whole entry, looked up): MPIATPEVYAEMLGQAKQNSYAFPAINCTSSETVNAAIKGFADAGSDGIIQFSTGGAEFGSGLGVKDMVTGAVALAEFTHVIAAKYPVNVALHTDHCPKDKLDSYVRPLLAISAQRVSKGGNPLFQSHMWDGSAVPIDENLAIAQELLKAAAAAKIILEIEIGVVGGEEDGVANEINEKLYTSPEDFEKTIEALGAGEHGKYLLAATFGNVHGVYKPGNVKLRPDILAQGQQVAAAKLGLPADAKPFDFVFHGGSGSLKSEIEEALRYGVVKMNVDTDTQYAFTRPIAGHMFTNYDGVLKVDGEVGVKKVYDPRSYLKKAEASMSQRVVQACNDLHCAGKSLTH
Mtb BioA inh = inhibitors of Mycobacterium tuberculosis BioA enzyme | purified M. tuberculosis BioA enzyme, plate reader | inhibition, % at 9.99 µM | 360,000 tested, 0.096% active; in the data active means inhibition above about 40%
Mtb hypoxia rep = Mtb hypoxia fluorescent reporter inhibition; M. tuberculosis hypoxia-regulated fluorescent reporter, fluorescence; fluorescence inhibition, % (no concentration beside the values); 300,000 tested, 0.1% active; in the data active means fluorescence inhibition mostly above about 23%, no sharp cut-off; inactive means mostly below about 17%
FadD28 binding = blocks FadD28 binding to the bisubstrate probe | 360,000 tested, 0.22% active | AID 588549 | inhibition, % at 12.5 µM | fluorescence polarization; in the data active means inhibition above about 8.5%, passing the limit was not always enough
An asterisk follows results filed as active; nt = no result shown; + = active, no number.

SMILES	GDH-TPI inh	FBA Mtb inh	Mtb BioA inh	Mtb hypoxia rep	FadD28 binding
CO[C@H]1CN(C)C(=O)c2cc(NC(=O)c3ccccc3F)ccc2OC[C@@H](C)N(CC2CC2)C[C@H]1C	nt	nt	-1	nt	nt
N#C/C(=C(/O)c1ccco1)c1nc2ccccc2s1	56*	4	1	3	-1
COc1ccc(C=NNc2nc3ccccc3c(=O)n2-c2ccccc2)cc1OC	nt	nt	nt	3	nt
CC(/C=C1\SC(=O)N(CC(=O)Nc2cccc(O)c2)C1=O)=C\c1ccccc1	33*	2	nt	1	4
O=C(COc1ccc2c(-c3ccccc3)cc(=O)oc2c1)N[C@H](Cc1c[nH]c2ccccc12)C(=O)O	6	-1	5	nt	-3
O=C(c1cccc(Br)c1)N1CCN(c2ccc(N3CCOCC3)nn2)CC1	2	11	3	7	1
C[C@H]1CN([C@@H](C)CO)C(=O)c2c(c3ccccc3n2C)-c2ccccc2CO[C@H]1CN(C)Cc1cccnc1	nt	nt	2	nt	nt
COc1ccc(Cn2c(O)c(/C=N/NC(=O)c3ccncc3)c(=O)[nH]c2=O)cc1	42*	2	0	4	1
CCCCNC(=O)N1CCC(CCC(=O)N(C)Cc2ccccc2)CC1	6	0	-1	15	-5
CO[C@H]1CN(C)C(=O)c2cc(NC(=O)Nc3ccc(Cl)cc3)ccc2OC[C@@H](C)N(C(=O)Nc2c(C)noc2C)C[C@H]1C	nt	nt	-2	nt	nt
CCOc1ccc(-c2nc(C#N)c(NCC(C)C)o2)cc1	18	156*	-1	8	0
CNC(=O)C1CCN(S(=O)(=O)c2c(C)noc2/C=C/c2cccc(OC)c2)CC1	32*	14	-2	nt	-4
O=C(C[C@@H]1C=C[C@@H](NC(=O)CC2CC2)[C@@H](CO)O1)NCc1ccc(-c2ccccc2)cc1	nt	nt	3	nt	nt
COC(=O)c1ccc(C(=O)OC)c(NC(=S)N2CCN(c3ccccc3)CC2)c1	16	30*	nt	-16	-1
C[C@@H]1CN([C@H](C)CO)C(=O)c2cc(NC(=O)c3ccccc3)ccc2O[C@@H](C)CCCCO[C@@H]1CN(C)C(=O)C1CCCCC1	nt	nt	-4	nt	nt
CCCCn1c(-c2ccc(C(C)(C)C)cc2)nc2cc3[nH]c(=O)c(C(C)C)nc3cc21	1	15	0	15	0
CCNc1nc(C)c2cc(Br)c(=O)n(CC)c2n1	40*	156*	0	3	-1
Cc1cccc(-c2ccc([C@@H]3[C@H](CO)N4CCCCN(S(=O)(=O)c5cn(C)cn5)C[C@@H]34)cc2)c1	nt	nt	-1	nt	nt
CSc1ccc(/C=N/NC(=O)c2ccc(O)cc2)cc1	55*	8	nt	nt	0
CCc1cc(=O)oc2c(CNCc3c(F)cccc3Cl)c(O)ccc12	11	+	1	7	-3
CN1C(=O)c2cc(NC(=O)C3CCOCC3)ccc2OC[C@@H]2O[C@H](CC(=O)NCC3CCCCC3)CC[C@H]21	nt	nt	-1	nt	nt
CC(C)NC(=O)Nc1ccc2c(c1)CC(=O)N([C@@H](C)CO)C[C@@H](C)[C@@H](CN(C)S(=O)(=O)c1cn(C)cn1)O2	nt	nt	-2	nt	nt
CCOC(=O)N1CCN(C(=O)c2ccc3c(c2)N(Cc2ccc(F)cc2)CCS3)CC1	17	12	2	0	-1
O=C(N/N=C\C=C\c1ccc2c(c1)OCO2)c1cccnc1	54*	1	14	nt	-1
O=C(C[C@@H]1C=C[C@H](NC(=O)CCN2CCCCC2)[C@@H](CO)O1)Nc1ccc(-c2ccccc2)cc1	nt	nt	1	nt	nt
SMILES	GDH-TPI inh	FBA Mtb inh	Mtb BioA inh	Mtb hypoxia rep	FadD28 binding
COc1ccc(CC(=O)N/N=C/c2ccc(-c3cccc(C(=O)O)c3)o2)cc1OC	75*	5	1	nt	1
Cc1ccc(N2CCN(N=C/C(Cl)=C/c3ccccc3)CC2)cc1	nt	nt	nt	-12	nt
COCc1cn(CC[C@@H]2CC[C@H](NC(=O)CCN3CCCCC3)[C@H](CO)O2)nn1	nt	nt	-1	nt	nt
CCOc1cc(C=NNC(=S)Nc2ccccc2C(F)(F)F)ccc1OCC(=O)N1CCOCC1	nt	nt	nt	2	nt
CCOc1cccc(C=NNc2ccc(S(=O)(=O)Nc3ccccc3C(=O)O)cc2[N+](=O)[O-])c1O	16	-4	3	15	17*
O=C(CCS(=O)(=O)c1ccccc1)Nc1nc(-c2ccc(F)cc2)cs1	34*	6	nt	5	-2
CN(C)c1ccc(/C=N/NC(=O)C(=O)/C=C2\NC3(CCCC3)Cc3ccccc32)cc1	31*	-6	-4	nt	0
CCN1CCN(C(=O)C=CC(=O)O)CC1	nt	nt	nt	9	nt
COc1cc(C(=O)N/N=C/c2ccsc2C)cc(OC)c1OC	37*	-1	nt	nt	1
COc1cc(/C=N/NC(=S)Nc2cccc(C(=O)O)c2)ccc1O	32*	4	2	nt	-6
COc1ccc(C2=NN(c3ccc(C(=O)O)cc3)C(c3ccc(OC)c(OC)c3)C2)cc1 (stereo not given)	35*	+	nt	-6	37*
O=c1cccccc1NN=C1CCCCC1	10	-4	-2	1	0
CC(=O)Nc1ccc(S(=O)(=O)Nc2nc3ccccc3nc2N2CCCCCC2)cc1	33*	10	8	-4	0
COc1cc(NS(=O)(=O)c2ccc(Nc3nc(-c4ccccn4)cs3)cc2)nc(OC)n1	13	-3	nt	-3	3
C[C@@H]1CCCCO[C@@H](CN(C)S(=O)(=O)c2ccccc2)[C@H](C)CN([C@H](C)CO)C(=O)c2cc(NC(=O)C3CCCCC3)ccc2O1	nt	nt	-2	nt	nt
Nc1cccc(-c2nc3ccc(N)cc3s2)c1	23	164*	6	9	-1
CCOc1ccccc1/C=C\c1nc(O)c([N+](=O)[O-])c(=O)[nH]1	37*	-1	-2	5	-1
CNC(=O)/C(C#N)=C\c1cc(C)n(-c2ccc(N3CCOCC3)cc2)c1C	31*	3	nt	-10	1
Cc1ccc(NC(=O)C(=CC=Cc2ccccc2)NC(=O)c2ccccc2)cc1	nt	nt	nt	-1	nt
COc1ccc(C2CC(c3ccccc3)=NN2c2ccc(N)cc2)cc1 (stereo not given)	15	0	nt	6	-4
COc1ccc(/C=N/N(Cc2ccccc2)c2ccccc2)cc1O	8	-3	21	nt	12*
COc1cc(/C=N/N=C2/NC(=O)C(Cc3ccc(F)cc3)S2)ccc1O (stereo not given)	42*	3	nt	nt	4
Nc1ccc(-c2nc3ccc(N)cc3s2)cc1	47*	+	-1	-7	3
COc1cccc(-c2nc3ccccc3c(=O)o2)c1	-5	2	nt	12	-5
Cc1ccc(C(=O)NC(=Cc2ccco2)C(=O)NCC2CCCO2)cc1C (stereo not given)	nt	nt	nt	9	nt
C[C@@H](NC(=O)C[C@H]1CC[C@@H]2[C@H](COC[C@@H](O)CN2C)O1)c1ccccc1	nt	nt	2	nt	nt
COC1OC2O[C@@]3(C)CCC4C(C)CCC(C1C)[C@@]24OO3 (stereo not given in full)	nt	nt	nt	90*	nt
Cc1nn(Cc2ccccc2Cl)c(C)c1NC(=O)c1nc2ncccn2n1	37*	0	32	4	-5
